Assay outcomes: PubChem BioAssay, National Center for Advancing Translational Sciences (NCATS)
HCMV antiviral: inhibitors of human cytomegalovirus. AID 1259415. activity change, negative = inhibition, % at 57.5 µM. HFF cells, HCMV-luciferase reporter, 72 h; stronger effect = lower value. 410,000 compounds, 4.5% hits; in the data active means activity change below about -60%; inconclusive means no clear call, values can overlap the other calls; inactive means above about -39%; further: on the % scale 0 is the no-effect control and ±100 the full control effect
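Two-dose cell screen: HFF monolayers treated with compounds and infected with luciferase-expressing HCMV at 1 PFU/cell, 72 h at 37C, then lysed for luciferase measurement.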
Vaccinia Venus: vaccinia inhibition (Venus reporter); Vaccinia virus Venus reporter expression, fluorescence; Potency, µM (highest dose often 36.5 µM), for the others: top-dose activity change, negative = inhibition, actives largely listed as inhibitors; 330,000 compounds, 0.46% hits; calls by dose curve; tested in A549 cells; further: potency means the concentration at half of the fitted maximal effect; on the % scale 0 is the no-effect control and ±100 the full control effect; nearly all actives have a fitted effect of over 30% in size
LASV entry inh: inhibitors of Lassa virus binding or cell entry; Lassa virus pseudotype entry inhibition, cell reporter; Potency, µM (highest dose often 37.9 µM), without a hit: at the top dose activity change, negative = inhibition, actives largely listed as inhibitors; 300,000 compounds, 1.2% hits; AID 540256; calls by dose curve; tested in HEK293 cells; further: potency means the concentration at half of the fitted maximal effect; on the % scale 0 is the no-effect control and ±100 the full control effect; nearly all actives have a fitted effect of over 50% in size
Vaccinia mCherry: inhibitors of vaccinia virus infection (mCherry reporter signal); 310,000 compounds, 0.63% hits; Vaccinia virus mCherry reporter infection, fluorescence; Potency, µM (doses to about 36.5 µM), for inactives: at the highest dose activity change, negative = inhibition, actives largely listed as inhibitors; calls by dose curve; tested in A549 cells; further: potency means the concentration at half of the fitted maximal effect; on the % scale 0 is the no-effect control and ±100 the full control effect; nearly all actives have a fitted effect of over 35% in size
HCV inh: blocks hepatitis C virus. Huh7.5.1 HCVcc-Cre infection, luciferase reporter, 44 h. Potency, µM (doses to about 41.8 µM), without a hit: at the top dose activity change, negative = inhibition, usual class: inhibitors. 340,000 compounds, 3.4% hits. AID 651820; further: potency means the concentration at half of the fitted maximal effect; on the % scale 0 is the no-effect control and ±100 the full control effect
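HCVcc-Cre virus at an moi near 0.5 was added right after compound to cells cultured 4 h from seeding (1,000 cells/well). Luciferase activity was determined 44 h later, 15 min after substrate addition at RT.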
Marburg entry inh: Marburg virus entry inhibition. Marburg virus pseudotyped entry inhibition, cell reporter. Potency, µM (titrated, usually from 37.8 µM), without a hit: top-dose activity change, negative = inhibition, actives largely listed as inhibitors. 300,000 compounds, 1.8% hits; calls by dose curve; tested in HEK293 cells; further: potency means the concentration at half of the fitted maximal effect; on the % scale 0 is the no-effect control and ±100 the full control effect
HCV confirm: HCV inhibition, cherry-pick confirmation; 640 compounds, 78% hits; shares compounds with HCV inh; Potency, µM (top dose mostly 41.8 µM), inactives show at the top dose activity, negative = inhibition, most hits filed as inhibitors; AID 720575; HCVcc-Cre infectious virus cell assay, luciferase, inhibition; further: potency means the concentration at half of the fitted maximal effect; nearly all actives have a fitted effect of over 80% in size
HCV host tox: host cell cytotoxicity counter-screen for HCV inhibitors. shares compounds with HCV inh. HCV host cell line cytotoxicity counterscreen. Potency, µM (doses to about 41.8 µM), for inactives: top-dose activity change, negative = cytotoxicity, hits mostly inhibitors. 640 compounds, 22% hits. AID 720576;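 further: potency means the concentration at half of the fitted maximal effect; 44 h compound exposure; on the % scale 0 is the no-effect control and ±100 the full control effect; nearly all actives have a fitted effect of over 55% in size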
Starred values were filed as active, the others as inactive; i = inactive; ? = inconclusive; . = not tested or not shown; ! = repeats disagree; [ ] = dose if it differs, or a comment. The list is not random: actives were taken first. Their share in the collection is about 7.8%. Unless noted, the call rests on the fitted dose curve; in most records, active means well fitted curve in the direction sought with a large enough effect; inconclusive means small, poorly fitted or top-dose-only effect, or another doubt; inactive means no such curve, though single readings can be large; an effect the other way counts as inactive or inconclusive.

SMILES	HCMV antiviral	Vaccinia Venus	LASV entry inh	Vaccinia mCherry	HCV inh	Marburg entry inh	HCV confirm	HCV host tox
Cc1ccc(NC(=O)CCC2CC(C)(C)OC2=O)cc1 (stereo not given)	0	-10%	0%[46.1 µM]	-5%	4µM*	14%	1%	-2%
COc1ccc(Cl)cc1NC(=O)c1nn(-c2ccc(C)cc2)c(=O)n(C)c1=O	7	-11%	?	-15%	.	.	.	.
CCCN(CCC)CCNC(=O)c1cn(C)c(=O)c2c1c1ccccc1n2C	46	-9%	12%[46.1 µM]	-21%	7%	?	.	.
COc1cc2c(cc1NC(=O)COC(=O)/C=C/c1ccc([N+](=O)[O-])cc1)oc1ccccc12	-33	.	.	.	?	.	?	23%
CC1(c2ccc3ccccc3c2)NC(=O)N(CC(=O)N2CCN(Cc3ccccc3)CC2)C1=O (stereo not given)	.	.	.	.	3.2µM*	.	0.89µM*	3.1µM*
O=C(Nc1nc(-c2ccc(Cl)s2)cs1)c1ccncc1	-77*	-6%	-21%	-8%	?	?	6.3µM*	?
O=C(COc1ccccc1)NNc1c2ccccc2nc2ccccc12	-92*	?	?	.	1µM*	11µM*	1.6µM*	-94%
COc1ccc(C(=O)Nc2nc(-c3cccs3)cs2)cc1	-22	-28%	?	-21%	?	?	22µM*	0.0025µM*
CCN(CC)C(=O)CSc1nc2cc3c(cc2c(=O)n1Cc1ccc(OC)cc1)OCO3	?	2%	?	-6%	?	-9%[46.1 µM]	5.6µM*	12%
CN1C/C(=C/c2ccncc2)C(=O)/C(=C/c2ccncc2)C1	-7	7%	?	-2%	16%	0%[46.1 µM]	.	.
CCNC(=S)/N=C(\N)Nc1nc(C)c2cc(C)ccc2n1	116	?	.	?	3.2µM*	?	?	-29%
COc1ccccc1OCCCCNC(C)(C)C	2	-7%	1%	-16%	5%	-21%	.	.
Cc1ccc(CNC(=O)CN(C)S(=O)(=O)c2ccc(Br)s2)cc1	-6	-7%	10%[46.1 µM]	-9%	.	-1%[46.1 µM]	.	.
COc1ccc2c(c1)[nH]c(=O)c1sc3ccccc3c12	.	-15%	-12%	.	?	-16%	.	.
Cc1sc2ncnc(N3CCC(C(=O)Nc4cc(Cl)ccc4Cl)CC3)c2c1C	-20	-14%	-8%	-5%	?	1%	.	.
CCOC(=O)n1c(=O)n(Cc2ccccc2)c2ccccc21	?	-17%	-15%	i	24%	4%	.	.
Cc1cc2oc(C(=O)NCCc3ccc(S(N)(=O)=O)cc3)c(C)c2cc1C	-21	-16%	-27%[46.1 µM]	i	?	-6%[46.1 µM]	?	23%
Cc1ccc(-n2c(-c3ccc(Br)cc3)c[n+]3c2CCc2ccc4cccnc4c2-3)cc1	-104*	.	6.5µM*	.	2.5µM*	2.3µM*!	6.3µM*	14µM*
COc1ccc2c(c1)sc(N)[n+]2Cc1cc(C)cc2cccnc12	?	?	?	?	8.9µM*	?	16µM*	?
CC(C)c1ccc(NC(=O)CSC2=Nc3ccccc3C3=NC(CC(=O)NCCc4ccccc4)C(=O)N23)cc1 (stereo not given)	-14	-12%	-29%[46.1 µM]	-18%	.	.	.	.
Cc1cccc(OCC(=O)Nc2ccc3c(c2)nc(CCN2CCN(C)CC2)n3C)c1	?	.	14%	.	-19%	17%	.	.
CCC1=Nc2cc(C(=O)N3CCC(C)CC3)ccc2Sc2ccc(C)cc21	-3	-8%	-4%[46.1 µM]	-25%	.	-34%[46.1 µM]	.	.
COC(=O)C[C@H](NC(=O)Cn1cc(C)c(=O)[nH]c1=O)C(=O)OC	24	0%	.	i	5%	.	.	.
COc1ccc(/C=N/Nc2nc(-c3cccc(S(=O)(=O)N4CCCC4)c3)cs2)c(OC)c1	-65*	?	?	?	4µM*	?	10µM*	-41%
O=C(N/N=C1\CCCc2c1[nH]c1ccc(Cl)cc21)c1ccncc1	?	.	.	.	3.2µM*	1%	8.9µM*	?
SMILES	HCMV antiviral	Vaccinia Venus	LASV entry inh	Vaccinia mCherry	HCV inh	Marburg entry inh	HCV confirm	HCV host tox
CC1CC(C)CN(c2ccc(-n3cnnn3)cc2[N+](=O)[O-])C1 (stereo not given)	-39	-23%	-17%	i	3%	?	.	.
C=Cc1ccc(Cn2nc(-c3ccc(C)c(S(=O)(=O)N(CC)CC)c3)ccc2=O)cc1	11	-17%	-2%[46.1 µM]	-23%	.	?	.	.
CC1=C(C(=O)N(C(C)C)C(C)C)CC(CC(=O)NCc2cccs2)C(=O)N1Cc1ccc(C(C)(C)C)cc1 (stereo not given)	-26	-15%	.	6%	.	.	.	.
C[C@H]1CN([C@@H](C)CO)S(=O)(=O)c2ccc(Br)cc2O[C@H]1CN(C)C(=O)c1ccccc1F	-5	.	.	.	.	.	.	.
C=Cc1ccc(Cn2c(C(=O)O)c(CNC3CCCCC3)c3ccc(C)cc32)cc1	7	-6%	27%[46.1 µM]	2%	.	.	.	.
CC(C)C[C@H](NC(=O)OC(C)(C)C)C(=O)N1CCC(C(=O)N[C@@H](Cc2c[nH]c3ccccc23)C(=O)O)CC1	-34	-1%	0%	-6%	-8%	4%	.	.
CCCCCOC(=O)CSc1nc2c(c(=O)[nH]c(=O)n2C)n1Cc1ccc(Cl)cc1	9	17%	-3%	-13%	2.8µM*	35%	5.6µM*	20%
COc1ccc(N(C(=O)c2snc(C(N)=O)c2N)C(C(=O)NCc2ccccc2)c2ccc(O)cc2)cc1OC (stereo not given)	-24	-5%	.	-11%	-30%	7%[46.1 µM]	.	.
COc1ccc(S(=O)(=O)N(C)C)cc1NC(=O)C1CCN(c2ncnc3sc(C)c(C)c23)CC1	?	.	.	.	8.9µM*	.	8.9µM*	?
COc1ccc(/C=N/NC(=O)c2[nH]c(C)c(C(=O)N/N=C/c3ccc(OC)cc3)c2C)cc1	-35	-12%	?	i	?	?	.	.
Cc1c(/C=N/NC(=O)COc2ccccc2[N+](=O)[O-])c2ccccc2n1C	13	.	-4%	.	?	-23%	.	.
CCOC(=O)c1cc2c(ccc3nc(C)c(C)c32)[nH]c1C	-17	.	.	.	3.2µM*	.	13µM*	20%
COC(=O)[C@]1(Sc2ccc(OC)cc2)CC(=O)N[C@@H]1c1ccc(OC(C)C)c(OC)c1	-9	.	.	.	.	.	.	.
Cc1sc(NC(=O)Cc2ccc3c(c2)OCO3)nc1-c1ccc2c(c1)CCN2C(=O)c1ccc(F)cc1	-35	-15%	?	i	1.3µM*	?	7.9µM*	-21%
O=C(CCNS(=O)(=O)c1ccc2c(c1)CCCC(=O)N2)NCc1ccc(Cl)cc1	-7	4%	5%[46.1 µM]	-8%	.	.	.	.
C/C(=N\NC(=S)Nc1cc(S(=O)(=O)N2CCOCC2)ccc1Cl)c1ccccc1F	-92*	-27%	?	-37%	?	?	22µM*	?
COc1cccc(-c2cccc(NC(=O)C3CCN(Cc4cccc(C)n4)CC3)c2)c1	-30	-7%	4%	i	-14%	-4%	.	.
CCCn1c(N)c(C(=O)COc2ccc(Br)cc2F)c(=O)n(C)c1=O	?	.	.	.	?	.	22µM*	-21%
CCc1nc2ccccc2n(CC)c1=O	9	-4%	3%	-12%	4%	?	.	.
